These results are taken from PubChem BioAssay (EPA / NIEHS).

“And” between values parts separate entries of the source, which are not always exact repeats. Equal values may be shown once. Inconclusive results are not listed. The source made the active and inactive calls. How the source made its calls: active means hit-call score of the fitted dose curve at least 0.9, where 1 is the maximum; inconclusive means response in the unintended direction; inactive means score below 0.9.

For orientation: AC50 means the concentration at which the activity in the assay is half-maximal.

For assay [1], the target named is Cellular tumor antigen p53 (Homo sapiens) (UniProt P04637). The assay can be described thus: TOX21_p53_BLA_p2_ratio: Tox21 HCT-116 p53 Agonism Beta-lactamase Assay, Ratio, Phase 2 (AID 2283592). In a few lines:
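Read-out is the blue/green (460/530 nm, 405 nm excitation) ratio after 2 h CCF4-AM loading, fitted as gain versus DMSO. Compounds, pinned at 217-fold dilution from DMSO stocks, stayed 16 h on HCT-116 beta-lactamase reporter cells seeded 5 h earlier.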

A short description of assay [2]: TOX21_p53_BLA_p3_viability: Viability Assessment in the Tox21 HCT-116 p53 Agonism Beta-lactamase Assay, Phase 3 (AID 2283593).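 Further: cells exposed to compound for 16 h before reading.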 In a few lines:
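HCT116 cells, 4000/well, dosed 5 h after plating by pin transfer (217-fold dilution from DMSO stock) and incubated 16 h at 37C, 5% CO2. Viability read as ATP luminescence with CellTiter-Glo after 30 min at room temperature.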

The target in assay [3] is Cellular tumor antigen p53 (Homo sapiens) (UniProt P04637). Kind of assay: TOX21_p53_BLA_p3_ratio: Tox21 HCT-116 p53 Agonism Beta-lactamase Assay, Ratio, Phase 3 (AID 2283596). The method, boiled down: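 Cells were seeded at 4000/well, rested 5 h at 37C, then dosed with DMSO compound solutions (217-fold dilution) for 16 h. CCF4-AM substrate was loaded for 2 h at room temperature, and the 460/530 nm emission ratio was fitted for gain of signal versus DMSO.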
Cellular tumor antigen p53 (Homo sapiens), sequence (P04637 whole entry, looked up): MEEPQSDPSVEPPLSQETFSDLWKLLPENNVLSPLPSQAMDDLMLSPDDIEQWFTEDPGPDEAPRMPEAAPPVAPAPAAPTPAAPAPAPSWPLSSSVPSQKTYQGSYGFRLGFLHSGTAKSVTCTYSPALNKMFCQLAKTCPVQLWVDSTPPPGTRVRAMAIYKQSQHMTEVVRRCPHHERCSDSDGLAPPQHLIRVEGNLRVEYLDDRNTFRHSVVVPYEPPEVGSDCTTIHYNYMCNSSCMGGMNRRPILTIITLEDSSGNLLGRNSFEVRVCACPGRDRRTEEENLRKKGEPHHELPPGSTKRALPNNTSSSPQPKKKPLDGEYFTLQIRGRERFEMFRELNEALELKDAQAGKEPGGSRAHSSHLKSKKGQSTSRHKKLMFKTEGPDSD

A short description of assay [4]: TOX21_p53_BLA_p4_viability: Viability Assessment in the Tox21 HCT-116 p53 Agonism Beta-lactamase Assay, Phase 4 (AID 2283597).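 Further: hits lower the luminescence signal meaning cytotoxicity.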 The method, boiled down:
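Cytotoxicity as reduced cellular ATP (CellTiter-Glo luminescence, 30 min room temperature), measured in the same wells following the CCF4 FRET p53 reading. Human HCT-116 cells received compounds in DMSO (217-fold dilution) for 16 h.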

Assay [5] addresses Cellular tumor antigen p53 (Homo sapiens) (UniProt P04637). The assay can be described thus: TOX21_p53_BLA_p5_ratio: Tox21 HCT-116 p53 Agonism Beta-lactamase Assay, Ratio, Phase 5 (AID 2283599). The method, boiled down: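 HCT-116 p53-bla cells (4000/well) plated 5 h, dosed with compound (217-fold DMSO dilution) for 16 h at 37 C; CCF4-AM substrate 2 h at room temperature. Activity is the 460/530 nm emission ratio (405 nm excitation), fitted in gain-of-signal direction versus DMSO.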

Assay [6] is described as follows: TOX21_p53_BLA_p5_viability: Viability Assessment in the Tox21 HCT-116 p53 Agonism Beta-lactamase Assay, Phase 5 (AID 2283600). In a few lines:
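Viability came from CellTiter-Glo ATP luminescence, read after 30 min at room temperature. Before this, HCT-116 p53-bla cells (4000/well) had 16 hours of compound exposure at 37C, with DMSO stocks diluted 217-fold on transfer.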

Assay [7] deals with Cellular tumor antigen p53 (Homo sapiens) (UniProt P04637). The assay can be described thus: TOX21_p53_BLA_p4_ratio: Tox21 HCT-116 p53 Agonism Beta-lactamase Assay, Ratio, Phase 4 (AID 2283601). The method, boiled down: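 HCT-116 p53 beta-lactamase reporter cells (4000/well) preincubated 5 h, then compound (217-fold dilution of DMSO stock) for 16 h at 37C. CCF4-AM substrate added 2 h at room temperature; 460/530 nm emission ratio fitted upward versus DMSO.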

The target of assay [8] is Thyroid hormone receptor alpha (Rattus norvegicus) + Thyroid hormone receptor beta (Rattus norvegicus) (UniProt P18113+P63059). The assay can be described thus: TOX21_TR_LUC_GH3_Antagonist_Followup: Tox21 GH3 Thyroid Hormone Receptor Antagonism Luciferase Follow-Up Assay (AID 2283942). In a few lines:
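Luminescence read-out (ONE-Glo, 30 min at room temperature) in GH3 reporter cells challenged with 1.0 nM T3 final. Compounds ran at 92 uM to 5nM over 15 concentrations for 24 h; DMSO served as negative control and baseline.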

A further assay deals with THRA (gene 7067) (UniProt P10827). The assay can be described thus: TOX21_TRA_COA_Antagonist_Followup_ratio: Tox21 Thyroid Hormone Receptor alpha Antagonism through Coactivator Recruitment Follow-Up Assay, Ratio (AID 2283953). In a few lines:
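We measured antagonism of T3-type coactivator recruitment using a TR-FRET ratio (emission 520 and 495 nm) between a Tb-labelled anti-GST antibody on TRα LBD (2.5 nM) and SRC-2 peptide (200 nM). Activity was scaled between DMSO and T3 wells.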

The next assay deals with THRB (gene 7068) (UniProt P10828). The assay can be described thus: TOX21_TRB_BLA_Antagonist_Followup_ratio: Tox21 Thyroid Hormone Receptor beta Antagonism Beta-lactamase (BLA) Follow-Up Assay, Ratio (AID 2283958). The method, boiled down: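 Read-out: blue/green (460:530 nm) ratio of cleaved to uncleaved CCF4-AM after 2 h at room temperature, fitted against DMSO baseline. HEK293T UAS-bla cells carrying GAL4-human TRβ LBD were exposed 18 h, 37C/5% CO2.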
THRB (gene 7068), sequence (P10828 whole entry, looked up, the tested form may be a part): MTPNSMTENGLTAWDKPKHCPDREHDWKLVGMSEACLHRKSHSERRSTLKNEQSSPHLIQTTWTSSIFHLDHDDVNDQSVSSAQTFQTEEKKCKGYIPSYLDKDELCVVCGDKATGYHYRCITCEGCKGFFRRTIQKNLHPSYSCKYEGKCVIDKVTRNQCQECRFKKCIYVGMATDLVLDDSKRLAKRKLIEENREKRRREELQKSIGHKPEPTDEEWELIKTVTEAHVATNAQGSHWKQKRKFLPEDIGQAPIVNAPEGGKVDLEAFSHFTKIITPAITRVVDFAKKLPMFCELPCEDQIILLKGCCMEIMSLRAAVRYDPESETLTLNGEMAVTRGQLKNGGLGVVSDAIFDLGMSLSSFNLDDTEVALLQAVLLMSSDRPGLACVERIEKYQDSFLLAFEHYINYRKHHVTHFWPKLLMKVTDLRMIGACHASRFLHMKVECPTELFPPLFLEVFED

Assay [9] can be described thus: TOX21_TRB_BLA_Antagonist_Followup_viability: Viability Assessment in the Tox21 Thyroid Hormone Receptor beta Antagonism Beta-lactamase (BLA) Follow-Up Assay (AID 2283961). In a few lines:
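ATP-based CellTiter-Glo luminescence (30 min, room temperature) run in the same wells as the TRβ-bla readout. Cells: GeneBLAzer HEK293T expressing GAL4-TRβ LBD, exposed 18 h at 37C to compounds at 11 concentrations in triplicate, stripped-serum medium.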

Assay [10] is described as follows: TOX21_TR_RXR_BLA_Antagonist_Followup_viability: Viability Assessment in the Tox21 Thyroid Hormone Receptor beta Retinoid X Receptor alpha (RXRa) Antagonism Beta-lactamase (BLA) Follow-Up Assay (AID 2283979). In a few lines:
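RXRa-bla HEK293T cells (2,500/well, phenol red-free DMEM, 2% charcoal-stripped FBS) were attached 5 h, then exposed to compounds at 11 concentrations in triplicate for 16 h at 37C. Viability measured by CellTiter-Glo ATP luminescence, bidirectional fitting versus DMSO.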

THRA (gene 7067), sequence (P10827 whole entry, looked up, the tested form may be a part): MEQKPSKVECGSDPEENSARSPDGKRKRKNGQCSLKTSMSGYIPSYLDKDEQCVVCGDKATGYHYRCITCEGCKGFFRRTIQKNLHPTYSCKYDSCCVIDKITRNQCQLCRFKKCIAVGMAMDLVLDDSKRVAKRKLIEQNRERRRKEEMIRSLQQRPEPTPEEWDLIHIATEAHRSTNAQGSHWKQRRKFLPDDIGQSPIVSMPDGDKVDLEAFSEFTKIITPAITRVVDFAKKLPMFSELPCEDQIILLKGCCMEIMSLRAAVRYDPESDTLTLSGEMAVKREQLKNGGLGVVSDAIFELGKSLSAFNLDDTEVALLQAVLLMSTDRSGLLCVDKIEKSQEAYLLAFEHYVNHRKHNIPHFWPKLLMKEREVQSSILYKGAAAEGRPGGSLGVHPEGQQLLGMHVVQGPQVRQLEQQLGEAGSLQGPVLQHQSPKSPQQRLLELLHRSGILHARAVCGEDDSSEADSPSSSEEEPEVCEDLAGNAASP

Regarding `Nc1ncnc2c1ncn2[C@@H]1O[C@H](COP(=O)(O)OP(=O)(O)OP(=O)(O)O)[C@@H](O)[C@H]1O`, the result in assay [1], in assay [2], in [3], in assay [4], in assay [5] and in assay [6] was inactive. Further, in assay [7], the result was inactive.
`COc1ccccc1C=CC=O`: the result in [1], in [2], in assay [3], in assay [4], in [5] and in [7] was inactive.
Regarding `Cc1c(C)c2c(c(C)c1O)CC[C@@](C)(CCC[C@H](C)CCC[C@H](C)CCCC(C)C)O2`, the outcome in [1], in assay [2], in assay [3], in assay [4], in assay [5] and in assay [6] was inactive. Also, in assay [7], the result was inactive.
As for `Nc1ccccc1O`, the AC50 in assay [1] was 41 µM (active); in assay [3] it was 39.2 µM (active); in assay [4] it was 75.4 µM (active); in assay [5], 32.1 µM (active); in assay [7], 35.2 µM (active). Also, the molecule was called inactive in assay [2].
For the molecule `CC(CO)Oc1ccccc1` (stereo not drawn), the outcome in assay [1], in [2], in assay [3], in assay [4], in assay [5] and in [7] was inactive.
Take `O=C(O)P(=O)(O)O`: the result in assay [1], in assay [2], in [3], in assay [4], in assay [5] and in assay [7] was inactive.
On to `CO[C@H](C(=O)[C@@H](O)[C@@H](C)O)C1Cc2cc3cc(O[C@H]4C[C@@H](O[C@H]5C[C@@H](O)[C@H](O)[C@@H](C)O5)[C@@H](O)[C@@H](C)O4)c(C)c(O)c3c(O)c2C(=O)[C@H]1O[C@H]1C[C@@H](O[C@H]2C[C@@H](O[C@H]3C[C@](C)(O)[C@H](O)[C@@H](C)O3)[C@H](O)[C@@H](C)O2)[C@H](O)[C@@H](C)O1` (stereo partly drawn), for which the AC50 in assay [1] is 23.8 nM (active) and 43.4 nM (active); in assay [3] it was 24.2 nM (active) and 37.6 nM (active); in assay [5], 36 nM (active) and 39.5 nM (active); in [7] it was 45.6 nM (active) and 49.7 nM (active); in assay [8], 0.745 µM (active); with THRB (gene 7068), 4.01 µM (active). Besides, the AC50 in [10] was 1.35 µM (active). Moreover, the molecule was classed as inactive (in assay [2]; in [4]; in assay [6]; with THRA (gene 7067); in [9]).
Consider `O=C1N=C(O)CN1N=Cc1ccc(-c2ccc([N+](=O)[O-])cc2)o1`, for which the result in assay [1], in [2], in [3], in assay [4], in assay [5] and in [6] was inactive. Moreover, the outcome in assay [7] was inactive.
Take `CCCCCCCCCCCCCCC[C@H](O)[C@@H](N)CO`: the outcome in [1], in assay [2], in assay [3], in assay [4], in assay [5] and in assay [7] was inactive.
Turning to `O=C(O)Cc1ccc(-c2ccccc2)cc1`, the result in assay [1], in assay [2], in assay [3], in assay [4], in assay [5] and in [6] was inactive. Further, the outcome in [7] was inactive.
For `O=C(O)CCCc1ccccc1`, the outcome in assay [1], in assay [3], in [4], in [5] and in [7] was inactive. For the same molecule, in [2], the AC50 is 36.2 µM (active).
As to `CN[C@@H]1[C@@H](O[C@H]2O[C@H](CO)[C@@H](N)[C@H](O)[C@H]2O)O[C@H]2C[C@@H](N)[C@@H](O[C@H]3[C@H](O)[C@@H](O)[C@H](N)C[C@@H]3N)O[C@@H]2[C@@H]1O`, the outcome in [1], in assay [2], in assay [3], in [4], in assay [5] and in [6] was inactive. In assay [7], the outcome was inactive.
